Assay results published in PubChem BioAssay (Tox21).
Results filed as inconclusive are left out. Calls of active or inactive are those of the source. Unless noted, calls follow the shape of the dose curve; as a rule, active = well fitted curve in the direction sought with a large enough effect in the repeat runs; inconclusive = weak or mixed curves; inactive = no such curve, though single readings can be large; an effect the other way counts as inactive or inconclusive.

System: not listed separately
Test: qHTS assay to identify small molecule agonists of the estrogen receptor beta (ER-beta) signaling pathway - cell viability counter screen (AID 1259380); also: nearly all actives have a fitted effect of over 30% in size; also: potency is read from the fitted curve at half-maximal effect
Details: ER-beta-bla HEK293T viability, CellTiter-Glo luminescence, 16 h; series mostly up to 92.4 µM; activity change, negative = cytotoxicity: at the top concentration
In short: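 Viability of ER-beta-UAS-bla HEK293T cells was determined by CellTiter-Glo luminescence following 16 hr treatment with test compounds at 37C.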
% is scaled to controls: 0 for no effect and ±100 for the full control effect.

SMILES	activity change, negative = cytotoxicity	Potency
CC(C)Cc1ccc(C(C)C(=O)OCc2ccccn2)cc1 (stereo not drawn)	-1.35% [at 42.5 µM] (inactive)	
CCOc1ccc(O)cc1	-0.354% (inactive)	
CC(=O)c1cccc([N+](=O)[O-])c1	-0.46% (inactive)	
CC1CCC(=O)C1=O (stereo not drawn)	1.88% (inactive)	
O=C(O)c1ccco1	2.83% (inactive)	
CN1Cc2cc(C(=O)N3CCC(C4CCNCC4)CC3)ccc2NC(CC(=O)O)C1=O (stereo not drawn)	-0.506% [at 42.5 µM] (inactive)	
CCOc1ccc(N)c([N+](=O)[O-])c1	-3.62% (inactive)	
Nc1ccc([N+](=O)[O-])c(C(F)(F)F)c1	7.03% [at 42.5 µM] (inactive)	
CCCCCCCCCCO[C@@H]1O[C@H](CO)[C@@H](O)[C@H](O)[C@H]1O	-13.5% (inactive)	
O=P(O)(OCc1ccccc1)OCc1ccccc1	8.84% (inactive)	
C=CC1CC2C=CC1C2 (stereo not drawn)	6.78% (inactive)	
Brc1c2ccccc2c(Br)c2ccccc12	1.65% [at 8.39 µM] (inactive)	
Brc1c2ccccc2cc2ccccc12		61.8 µM (active)
O=C(OCCc1ccccc1)c1ccccc1	1.93% (inactive)	
CCC(CC)Nc1ccc(C)c(C)c1	4.58% (inactive)	
COc1ccc(C(=O)c2ccc(OC)cc2O)c(O)c1	-6.05% (inactive)	

SMILES	activity change, negative = cytotoxicity	Potency
C[C@@H]1C[C@H]2[C@@H]3CCC4=CC(=O)C=C[C@]4(C)[C@@]3(F)[C@@H](O)C[C@]2(C)[C@@]1(O)C(=O)COC(=O)c1ccncc1		29.8 µM (active)
CCCCCCCCCOS(=O)(=O)O	0.426% (inactive)	
C/C=C(/C(=C/C)c1ccc(OC(C)=O)cc1)c1ccc(OC(C)=O)cc1	-8.4% [at 42.5 µM] (inactive)	
ClCCOCCOCCCl	12% (inactive)	
O=C1CCC(=O)O1	7.19% (inactive)	
C=C1[C@H]2CC[C@@H]3[C@H]2C(C)(C)CCC[C@]13C	-4.86% (inactive)	
COC(C)OC	8.88% (inactive)	
Cc1oc(-c2ccccc2)nc1CCOc1cccc2c1ccn2CCC(=O)O		10.9 µM (active)
C[N+](C)(C)CCOC(=O)CCC(=O)OCC[N+](C)(C)C	0.235% [at 42.5 µM] (inactive)	
CCCC(=O)Nc1ccc(O)c(C(C)=O)c1	4.93% [at 42.5 µM] (inactive)	
CC1=CC=C(C(C)C)CC1	-1.32% (inactive)	
C=CCOc1ccccc1OCC(O)CNC(C)C (stereo not drawn)	6.25% [at 42.5 µM] (inactive)	
c1cc(CCCc2ccncc2)ccn1	-9.6% (inactive)	
Cc1cc(C(=O)O)ccc1[N+](=O)[O-]	-10% (inactive)	
CN(C)c1ccc(CCO)cc1	1.66% (inactive)	

System: not listed separately
Test: qHTS assay to identify small molecule antagonists of the estrogen receptor beta (ER-beta) signaling pathway - cell viability counter screen (AID 1259382);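 also: HEK293T cells carrying ER-beta-UAS-bla reporter stimulated with estradiol; nearly all actives have a fitted effect of over 55% in size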
Details: ER-beta-UAS-bla HEK293T viability, CellTiter-Glo luminescence, 16 h; series mostly up to 92.4 µM; activity change, negative = cytotoxicity: at the top concentration
In short: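 Tox21 10K library tested in qHTS format on ER-beta-bla HEK293T cells stimulated with 1nM E2; 16 hr treatment at 37C. Same-well CellTiter-Glo luminescence served as the cell viability measure.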

SMILES	activity change, negative = cytotoxicity
CC1OC(=O)C(C)OC1=O (stereo not drawn)	-0.101% (inactive)
CC(C)Cc1ccc(C(C)C(=O)OCc2ccccn2)cc1 (stereo not drawn)	0.266% [at 42.5 µM] (inactive)
CCOc1ccc(O)cc1	-6.45% (inactive)
CN1C[C@H]2c3ccccc3Oc3ccc(Cl)cc3[C@@H]2C1	-23.7% [at 42.5 µM] (inactive)
CC(=O)c1cccc([N+](=O)[O-])c1	1.96% (inactive)
CC1CCC(=O)C1=O (stereo not drawn)	-1.97% (inactive)
O=C(O)c1ccco1	-2.82% (inactive)
CN1Cc2cc(C(=O)N3CCC(C4CCNCC4)CC3)ccc2NC(CC(=O)O)C1=O (stereo not drawn)	7.82% [at 42.5 µM] (inactive)
CCOc1ccc(N)c([N+](=O)[O-])c1	0.361% (inactive)
Nc1ccc([N+](=O)[O-])c(C(F)(F)F)c1	-5.41% [at 42.5 µM] (inactive)
CCCCCCCCCCO[C@@H]1O[C@H](CO)[C@@H](O)[C@H](O)[C@H]1O	-9.15% (inactive)
O=P(O)(OCc1ccccc1)OCc1ccccc1	0.447% (inactive)
C=CC1CC2C=CC1C2 (stereo not drawn)	-2.27% (inactive)
Brc1c2ccccc2c(Br)c2ccccc12	7.62% [at 8.39 µM] (inactive)
O=C(OCCc1ccccc1)c1ccccc1	1.4% (inactive)
CCC(CC)Nc1ccc(C)c(C)c1	16.2% (inactive)
COc1ccc(C(=O)c2ccc(OC)cc2O)c(O)c1	0.477% (inactive)

SMILES	activity change, negative = cytotoxicity
c1ccc(C(O[C@H]2CCCN(CCc3ccc4c(c3)OCO4)C2)c2ccccc2)cc1	-13.6% [at 42.5 µM] (inactive)
C[C@@H]1C[C@H]2[C@@H]3CCC4=CC(=O)C=C[C@]4(C)[C@@]3(F)[C@@H](O)C[C@]2(C)[C@@]1(O)C(=O)COC(=O)c1ccncc1	-27.4% [at 42.5 µM] (inactive)
CCCCCCCCCOS(=O)(=O)O	1.43% (inactive)
C/C=C(/C(=C/C)c1ccc(OC(C)=O)cc1)c1ccc(OC(C)=O)cc1	9.16% [at 42.5 µM] (inactive)
ClCCOCCOCCCl	7.15% (inactive)
O=C1CCC(=O)O1	5.57% (inactive)
C=C1[C@H]2CC[C@@H]3[C@H]2C(C)(C)CCC[C@]13C	-1.83% (inactive)
COC(C)OC	3.68% (inactive)
Cc1oc(-c2ccccc2)nc1CCOc1cccc2c1ccn2CCC(=O)O	-7.52% (inactive)
C[N+](C)(C)CCOC(=O)CCC(=O)OCC[N+](C)(C)C	2.24% [at 42.5 µM] (inactive)
CCCC(=O)Nc1ccc(O)c(C(C)=O)c1	11.8% [at 42.5 µM] (inactive)
CC1=CC=C(C(C)C)CC1	-0.991% (inactive)
C=CCOc1ccccc1OCC(O)CNC(C)C (stereo not drawn)	3.75% [at 42.5 µM] (inactive)
c1cc(CCCc2ccncc2)ccn1	-3.11% (inactive)
Cc1cc(C(=O)O)ccc1[N+](=O)[O-]	-0.0514% (inactive)
CN(C)c1ccc(CCO)cc1	-5% (inactive)

Target: Estrogen receptor (Homo sapiens) (UniProt P03372)
Test: qHTS assay to identify small molecule agonists of the estrogen receptor alpha (ER-alpha) signaling pathway in the presence of an antagonist (AID 1259383; calls by dose curve; also: nearly all actives have a fitted effect of over 15% in size; also: potency is read from the fitted curve at half-maximal effect; as to activation: top concentration of the series differs between compounds)
Details: VM7Luc4E2 cells, ERE-luciferase, +ICI-182,780, 22 h; series mostly up to 42.5 µM; activation: at the top concentration
In short: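 In VM7Luc4E2 cells, 4,000 per well, compounds at 15 concentrations were co-incubated 22hr at 37C with 10.0nM final ICI-182,780. Luminescence from the stably transfected 4×ERE-luciferase reporter was recorded 30min after ONE-Glo addition.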

Chain of Estrogen receptor (Homo sapiens) (P03372 whole entry, looked up): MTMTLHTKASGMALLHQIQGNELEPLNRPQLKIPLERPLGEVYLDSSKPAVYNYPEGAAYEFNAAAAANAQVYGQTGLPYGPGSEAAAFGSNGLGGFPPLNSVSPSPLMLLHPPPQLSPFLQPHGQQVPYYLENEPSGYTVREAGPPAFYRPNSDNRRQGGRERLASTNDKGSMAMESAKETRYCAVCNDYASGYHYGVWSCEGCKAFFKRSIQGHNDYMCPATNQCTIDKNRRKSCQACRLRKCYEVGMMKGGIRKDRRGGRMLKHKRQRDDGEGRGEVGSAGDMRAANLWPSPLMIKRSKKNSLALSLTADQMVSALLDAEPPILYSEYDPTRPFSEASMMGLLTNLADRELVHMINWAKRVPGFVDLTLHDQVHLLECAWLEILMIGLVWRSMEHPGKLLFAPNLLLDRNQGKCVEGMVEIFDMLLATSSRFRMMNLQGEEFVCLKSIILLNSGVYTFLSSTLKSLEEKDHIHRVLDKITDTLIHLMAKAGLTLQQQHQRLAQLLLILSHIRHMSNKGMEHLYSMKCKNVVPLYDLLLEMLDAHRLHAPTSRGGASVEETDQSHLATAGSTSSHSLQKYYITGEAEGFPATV

SMILES	activation	Potency
CC1OC(=O)C(C)OC1=O (stereo not drawn)	0.199% [at 92.4 µM] (inactive)	
CC(C)Cc1ccc(C(C)C(=O)OCc2ccccn2)cc1 (stereo not drawn)	-0.897% (inactive)	
CCOc1ccc(O)cc1	3.53% [at 92.4 µM] (inactive)	
CN1C[C@H]2c3ccccc3Oc3ccc(Cl)cc3[C@@H]2C1	-0.0824% (inactive)	
CC(=O)c1cccc([N+](=O)[O-])c1	-0.214% [at 92.4 µM] (inactive)	
CC1CCC(=O)C1=O (stereo not drawn)	-2.17% [at 92.4 µM] (inactive)	
O=C(O)c1ccco1	1.8% [at 92.4 µM] (inactive)	
CN1Cc2cc(C(=O)N3CCC(C4CCNCC4)CC3)ccc2NC(CC(=O)O)C1=O (stereo not drawn)	-0.463% (inactive)	
CCOc1ccc(N)c([N+](=O)[O-])c1	1.24% [at 92.4 µM] (inactive)	
Nc1ccc([N+](=O)[O-])c(C(F)(F)F)c1	0.213% (inactive)	
CCCCCCCCCCO[C@@H]1O[C@H](CO)[C@@H](O)[C@H](O)[C@H]1O	-0.0042% [at 92.4 µM] (inactive)	
O=P(O)(OCc1ccccc1)OCc1ccccc1	-1.98% [at 92.4 µM] (inactive)	
C=CC1CC2C=CC1C2 (stereo not drawn)	0.0444% [at 92.4 µM] (inactive)	
Brc1c2ccccc2c(Br)c2ccccc12	-0.192% [at 8.39 µM] (inactive)	
Brc1c2ccccc2cc2ccccc12	2.87% [at 92.4 µM] (inactive)	
CCC(CC)Nc1ccc(C)c(C)c1	-0.388% [at 92.4 µM] (inactive)	
COc1ccc(C(=O)c2ccc(OC)cc2O)c(O)c1		8.7 µM (active)

SMILES	activation	Potency
c1ccc(C(O[C@H]2CCCN(CCc3ccc4c(c3)OCO4)C2)c2ccccc2)cc1	-1% (inactive)	
C[C@@H]1C[C@H]2[C@@H]3CCC4=CC(=O)C=C[C@]4(C)[C@@]3(F)[C@@H](O)C[C@]2(C)[C@@]1(O)C(=O)COC(=O)c1ccncc1	-1.69% (inactive)	
CCCCCCCCCOS(=O)(=O)O	0.8% [at 92.4 µM] (inactive)	
C/C=C(/C(=C/C)c1ccc(OC(C)=O)cc1)c1ccc(OC(C)=O)cc1		0.0133 µM (active)
ClCCOCCOCCCl	-1.01% [at 92.4 µM] (inactive)	
O=C1CCC(=O)O1	-1% [at 92.4 µM] (inactive)	
C=C1[C@H]2CC[C@@H]3[C@H]2C(C)(C)CCC[C@]13C	-0.523% [at 92.4 µM] (inactive)	
COC(C)OC	-0.093% [at 92.4 µM] (inactive)	
Cc1oc(-c2ccccc2)nc1CCOc1cccc2c1ccn2CCC(=O)O	0.291% [at 92.4 µM] (inactive)	
C[N+](C)(C)CCOC(=O)CCC(=O)OCC[N+](C)(C)C	0.199% (inactive)	
CCCC(=O)Nc1ccc(O)c(C(C)=O)c1	0.944% (inactive)	
CCCCc1nc2cccnc2n1Cc1ccc(-c2ccccc2-c2nnn[nH]2)cc1	-0.814% [at 92.4 µM] (inactive)	
CC1=CC=C(C(C)C)CC1	0.279% [at 92.4 µM] (inactive)	
C=CCOc1ccccc1OCC(O)CNC(C)C (stereo not drawn)	-0.546% (inactive)	
c1cc(CCCc2ccncc2)ccn1	0.803% [at 92.4 µM] (inactive)	
Cc1cc(C(=O)O)ccc1[N+](=O)[O-]	0.827% [at 92.4 µM] (inactive)	
CN(C)c1ccc(CCO)cc1	-0.0471% [at 92.4 µM] (inactive)	
